Unmarked numbers belong to inactive results. Active and inactive are the calls of the source.
Experiment: fission yeast growth modulation, primary screen, strain 972, OD600, 24 h, no modulator (AID 1090);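 also: basal condition with compound alone and no growth modifier present; test concentration not given here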
Details: S. pombe 972 growth, higher = more signal, called active from +8 up or from −8 down

Compound | z-score
O=C1C[C@@](C(=O)O)(c2ccc([N+](=O)[O-])cc2)[C@@H](c2ccc(CO)cc2)N1CC12CC3CC(CC(C3)C1)C2 | -2.98
Cc1ccc(S[C@]2(C(=O)O)CC(=O)N(Cc3ccccc3C(F)(F)F)[C@@H]2c2ccc(CO)cc2)cc1 | 0.13
COC(=O)c1ccc(OC)c(/C=C\CC(CCc2ccccc2)OC(C)=O)c1 (configuration not stated) | -0.645
C#CCNS(=O)(=O)N(C)C | 0.783
O=C1CSC(c2cccc([N+](=O)[O-])c2)N1c1ccccc1 (configuration not stated) | 0.616
CCN(CC)c1ccc(N2CC=CC34O[C@@H]5/C=C\CCCOC(=O)C5[C@H]3C(=O)N(CCCCCO)[C@@H]4C2=O)cc1 (some centres not stated) | -0.691
OCc1ccc(-c2cc[n+](Cc3cccc(OC(F)(F)F)c3)cc2)cc1 | -19.5 (active)
COCC1=C([C@H](O)CCc2ccccc2)[C@H](CO)[C@@H]2C(=O)N(C)C(=O)[C@@H]2C1 | -0.551
COC(=O)[C@@]1(Cc2ccc(F)cc2)[C@H]2c3cc(C(=O)N(C)C)n(Cc4ccc(C)c(F)c4F)c3C[C@H]2CN1C(=O)c1ccccc1 | 1.18
CCOC(=O)C[C@H]1[C@H](OC(=O)c2ccc(C(=O)c3ccccc3)cc2)[C@@H](NC(=O)C2CCCCC2)c2cc(OCCCO)ccc2N1C(=O)Cc1ccc(OC)cc1 | 0.0425
CCCN1C(=O)[C@@]2(Cc3ccccc3)N=C(c3ccc(OCCCO)cc3)O[C@H]2c2ccccc21 | -4.12
O=C1C2C=CC(C(O)c3ccccn3)N(Nc3ccccc3)C2C(=O)N1c1ccccc1 (configuration not stated) | 1.41
COc1cc(C(O)C2C=CC3C(=O)N(C)C(=O)C3N2NC(=O)OC(C)(C)C)cc(OC)c1OC (configuration not stated) | 2
COCC(=C=CC[C@@H](O)c1ccccc1OCCO)C[C@@H](O)c1ccccn1 | -1.4
C[N+](C)(C)CCCC[C@@H]1NC(=O)[C@@H]2C[C@H](C(=O)O)[C@H](c3cccc(OCCO)c3)N2C1=O | -1.13
C=CCC(OC(C)=O)[C@@H]1[C@@H](N(Cc2ccc(-c3cccc(C(F)(F)F)c3)o2)C(=O)c2cccc3ccccc23)c2cc(OCCCO)ccc2N1C(=O)c1ccc(-c2ccccc2)cc1 (some centres not stated) | 0.0758
COCCCNC(=O)[C@@]1(C)c2ccccc2C(=O)N(c2ccc(C)cn2)[C@H]1c1ccc(CO)cc1 | -0.473
COCCCNC(=O)[C@@]1(Cc2ccccc2CN=[N+]=[N-])N=C(c2ccc(OCCCO)cc2)O[C@H]1c1ccccc1N=[N+]=[N-] | -0.954
CC1(C)[C@@H]2CC(C(O)C3C=CC4C(=O)N(c5ccccc5)C(=O)C4N3Nc3ccccc3F)=C[C@@H]1C2 (some centres not stated) | 0.5
CCOC(=O)C[C@H]1[C@H](OC(=O)Cc2ccc3c(c2)OCO3)[C@@H](NC(=O)c2ccccc2)c2cc(OCCCO)ccc2N1C(=O)c1ccc2ccccc2n1 | -1.2
C=CC[C@]1(C(=O)NCC(O)CO)N=C(c2ccc(OCCCO)cc2)O[C@H]1c1ccccc1N=[N+]=[N-] (some centres not stated) | -0.529
C=C(COC)C(=O)CC[C@H](OC(=O)c1ccccc1-c1ccccc1C(=O)O)c1ccc(OCCO)cc1 | -0.613
COC(=O)[C@@]1(Cc2ccc(OC)cc2)[C@H]2c3cc(C(=O)N(C)C)n(Cc4cc(F)c(F)c(F)c4)c3C[C@H]2CN1C(=O)c1ccccc1 | 0.129
C=CCC(OC(C)=O)[C@@H]1[C@@H](N(Cc2ccc(-c3ccccc3)cc2)C(=O)Cc2ccc(OC)cc2)c2cc(OCCCO)ccc2N1C(=O)c1ccc(-c2ccccc2)cc1 (some centres not stated) | -0.512
COc1ccc(CCNC(=O)[C@@H]2c3ccccc3C(=O)N(Cc3ccccc3)[C@H]2c2ccc(CO)cc2)cc1 | -0.586
COC(=O)C(CC#Cc1ccc2c(c1)[C@]1(C(=O)N2)[C@H](c2ccccc2OCCO)N2[C@H](c3ccccc3)[C@H](c3ccccc3)OC(=O)[C@H]2[C@@H]1C(=O)Nc1nc2ccccc2s1)C(=O)OC | 1.03
COc1cc2c(cc1OC)CN(C(=O)[C@@H]1[C@H]3C(=O)O[C@H](c4ccccc4)[C@H](c4ccccc4)N3[C@H](c3ccc(OCCO)cc3)[C@@]13C(=O)Nc1ccc(C#CCCO)cc13)CC2 | -0.283

Reference: PubChem BioAssay
